The campaign covered roughly 350,000 compounds. About 7,000 (2%) were called active. No stated cut-off is given here; in the data, active means activation above about 40%; inconclusive means no clear call, values can overlap the other calls; inactive means below that. Only a selection was taken, and actives are over-represented in it overall.
test: raisers of Bmi1 knock-in reporter signal – mouse ES cells, Bmi1 luciferase knock-in, single point, esBAF inhibitor project, primary screen (AID 602393); settings: 24 h, at 12.5 µM, active compounds read high, 100% = twice the neutral-well signal;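 further: 0% = median of the plate's neutral control wells and 100% = double that signal; a rise in the Bmi1 reporter signal indicates esBAF inhibition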

Reporter increase, inactive:
CCn1nccc1C(=O)Nc1ccc(S(=O)(=O)NC23CC4CC(CC(C4)C2)C3)cc1 14.5%
CN1c2ccc(Br)cc2[C@H]2[C@H](CCN2S(=O)(=O)c2ccccc2)[C@@H]1CO 1.11%
C[C@H]1CN([C@@H](C)CO)C(=O)CCCn2cc(nn2)CO[C@H]1CN(C)C(=O)Nc1ccc(F)cc1 -7.14%
Cn1nc(-c2ccccc2)c2cc([N+](=O)[O-])ccc21 -3.5%
Cc1ccnc(NC(=O)c2ccoc2C)c1 25.4%
CCC(=O)Nc1ccc2c(c1)OC[C@@H](C)N(Cc1ccccn1)C[C@H](C)[C@@H](OC)CN(C)C2=O -3.64%
COc1ccc(C=C(C#N)C#N)c(CSc2ccccn2)c1 -8.92%
CN(C)C(=O)c1cccc(-c2ccc3n(c2=O)C[C@H]2N[C@@H]3[C@@H](C(=O)NC3CCC3)[C@@H]2CO)c1 -3.26%
O=C(NCc1ccccc1)c1onc(CSc2nc3ccccc3[nH]2)c1C(=O)NCc1ccccc1 -3.03%
C[C@@H]1CN([C@@H](C)CO)C(=O)c2cc(NC(=O)Nc3cccc4ccccc34)ccc2O[C@@H](C)CCCCO[C@@H]1CN(C)S(=O)(=O)c1ccc(Cl)cc1 2.17%
CCCn1nnnc1NC(=O)COc1ccc(Cl)cc1C -3.97%
O=C(CSc1nc2ccccc2c(=O)n1-c1ccc(F)cc1)NC1CC1 -5.85%
COc1ccccc1-c1ccc2c(c1)[C@H]1[C@H](CCN1S(=O)(=O)c1ccccc1)[C@@H](CO)N2 -9.94%
Cc1nc2ccc(NC(=O)c3cccc(S(=O)(=O)N4CCOCC4)c3)cc2s1 7.36%
COc1ccc(-c2cc3ncccc3cn2)cc1 10.9%
CN1c2ccc(C#Cc3cccnc3)cc2[C@@H]2[C@@H](CCN2S(=O)(=O)c2ccccc2)[C@H]1CO 11.3%
COCCNC(=O)C[C@H]1CC[C@H]2[C@H](COc3ccc(NC(=O)C4CCOCC4)cc3C(=O)N2C)O1 2.05%
Cc1noc(C)c1COC(=O)c1cc2ccccc2cc1O -1.05%
C(=N\Nc1ccc2ccccc2n1)/c1ccc2c(c1)OCO2 -72.8%
CCOC(=O)C1(Cc2ccccc2C)CCCN(C(=O)CN2C(=O)CSC2=O)C1 (configuration not stated) 15.7%
COc1ccc(CNC(=O)c2cc(=O)c3c(C)cc(C)cc3o2)cc1 1.4%
O=C(Nc1ccc(F)cc1)N[C@H]1C=C[C@@H](CC(=O)N2CCOCC2)O[C@H]1CO -15.4%
Cc1ccc(NC(=O)COc2ccc(/C=N\NC(=O)c3cccnc3)cc2)cc1C 1.32%
Cc1occc1C(=O)Nc1cccc(Cn2cccn2)c1 10.4%
CCC(=O)N(C)C[C@@H]1Oc2cc(C#CC(C)(C)O)ccc2S(=O)(=O)N([C@@H](C)CO)C[C@@H]1C 1.13%
C[C@@H]1CCCCO[C@H](CN(C)Cc2ccc(Cl)c(Cl)c2)[C@H](C)CN([C@@H](C)CO)C(=O)c2cc(NC(=O)C3CCCCC3)ccc2O1 1.62%
CCCNC(=O)N(C)C[C@H]1Oc2ncc(-c3ccc(F)cc3)cc2C(=O)N([C@H](C)CO)C[C@H]1C 1.97%
CCCC#Cc1cnc2c(c1)C(=O)N([C@@H](C)CO)C[C@@H](C)[C@@H](CN(C)C(=O)c1ccccc1)O2 -1.26%
COCC(=O)Nc1ccc2c(c1)OC[C@H](C)N(C(=O)c1ccccn1)C[C@@H](C)[C@H](OC)CN(C)C2=O -4.41%
COc1ccc(C(=O)NC(C)CCc2ccccc2)c(OC)c1 (configuration not stated) -1.75%
C[C@@H]1CN([C@@H](C)CO)S(=O)(=O)c2ccc(-c3cncnc3)cc2O[C@@H]1CN(C)C(=O)C1CC1 -3.14%
Cc1cccc(NC(=O)COc2ccc(Br)cc2C)n1 35.7%
O=C(c1ccncc1)N1C[C@H]2[C@@H](c3ccccc31)[C@H](CO)N2Cc1ccc(F)cc1 -3.53%
COc1cccc(NC(=O)C(=O)c2cn(CC(=O)N3CCOCC3)c3ccccc23)c1 20.7%
CCCN1C[C@H](C)[C@@H](OC)CN(C)C(=O)c2ccc(NC(=O)C3CCOCC3)cc2OC[C@H]1C -2.07%
C[C@@H]1CN([C@@H](C)CO)C(=O)c2cc(-c3cccnc3)cnc2O[C@H]1CN(C)Cc1ccc(-c2ccccc2)cc1 -1.47%
COc1ccc(S(=O)(=O)Nc2ccc3c(c2)C(=O)N([C@@H](C)CO)C[C@@H](C)[C@H](CN(C)Cc2ccc(C(F)(F)F)cc2)OCCCC[C@@H](C)O3)cc1 -1.52%
CCCc1cc(C(=O)N2CCCC(CO)(CCCc3ccccc3)C2)n(C)n1 (configuration not stated) 9.89%
C[C@H](CO)N1C[C@H](C)[C@H](CN(C)C(=O)Nc2ccc3c(c2)OCO3)Oc2ccc(NS(=O)(=O)c3ccc(Cl)cc3)cc2CC1=O 4.87%
COc1cccc(CNC(=O)[C@@H]2[C@@H](CO)[C@@H]3Cn4c(ccc(-c5ccncc5)c4=O)[C@H]2N3C(C)=O)c1 5.45%
C[C@@H]1CN([C@H](C)CO)C(=O)c2cc(NS(=O)(=O)c3ccc(Cl)cc3)ccc2O[C@@H]1CN(C)CC1CCCCC1 5.96%

Reporter increase, active:
Cc1ccc(-c2nc(COC(=O)c3c(C)noc3C)cs2)cc1 76.6%
Oc1cccc(CCc2ccccn2)c1 45.8%
O=C(NN=Cc1ccc2c(c1)CCC2)c1ccccc1O 59.3%
Nc1scc(-c2ccncc2)c1Cl 47.9%
COc1ccc(-n2nc(C(=O)NCC(=O)N3CCCCCC3)c3ccccc3c2=O)cc1Cl 47.6%
Cc1cccc(NC(=O)COc2ccccc2C)n1 44.4%
O=C(/C=C/c1ccc(Cl)cc1Cl)NCc1ccco1 44.2%
Cc1ccsc1/C=C1\SC(N2CCOCC2)=NC1=O 57.3%
Cc1ccc2nc(N3C(=O)C(O)=C(C(=O)c4ccco4)C3c3cccc(O)c3)sc2c1 (configuration not stated) 43.5%
Cc1ccc(-c2csc(NC(=O)C3=COCCO3)n2)cc1C 43.9%
Cc1ccc(-c2noc(C3CCCN(C(=O)c4cccc(Cl)c4)C3)n2)o1 (configuration not stated) 46.6%

— PubChem BioAssay AID602393 (Broad Institute, 2012)
